Only a selection was taken, and hits are over-represented in it overall.
TDP1 cell noCPT: qHTS for Inhibitors of human tyrosyl-DNA phosphodiesterase 1 (TDP1): qHTS in cells in absence of CPT; DT40 Tdp1-/- hTDP1 cells, no CPT, ATP luminescence, 48 h; Potency, µM (titrated, usually from 46.2 µM), for the others: at the highest dose activity change, negative = growth inhibition, most hits filed as inhibitors; 420,000 tested, 15% active; also: potency is read from the fitted curve at half-maximal effect; nearly all actives have a fitted effect of over 55% in size
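Luminescent ATP content (CellTiter-Glo) served as the growth readout. Knockout chicken DT40 cells expressing human TDP1 were exposed to compounds without camptothecin for a minimum 48 hr at 37 °C.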
IL-1B inflam inh: blocks inflammasome-driven IL-1 beta release; THP-1 LPS/ATP IL-1B secretion, AlphaLISA, 16 h; active compounds read low; activity change, % at 57.5 µM; 360,000 tested, 4.7% active; AID 743279; in the data active = activity change below about -50%; inconclusive = mostly about -30% to -49%
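THP-1 cells pretreated 1 hr with compounds (up to 57.5 uM final), then stimulated with LPS (250 ng/mL final) plus ATP (1.25 mM final); secreted IL-1B measured by AlphaLISA after 16 hr, decreased signal indicating inhibition.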
HT1080 IDH1KD tx: toxicity to HT-1080 IDH1 knockdown cells (counter line); HT-1080 IDH1 knockdown viability, ATP luminescence, 48 h; Potency, µM (top dose mostly 46.1 µM), for the others: at the highest dose activity, negative = toxicity, most hits filed as cytotoxic; 360,000 tested, 2% active; AID 686971;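 also: potency is read from the fitted curve at half-maximal effect; 0% = DMSO wells and -100% = cell-free medium wells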
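Cytotoxicity counter-line: IDH1KD HT-1080, 48 h, CellTiter-Glo. Curves classed by r2, magnitude and activity.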
HT1080NT lethal: kills 2HG-producing HT-1080-NT fibrosarcoma cells; Potency, µM (top dose mostly 46.1 µM), for the others: at the highest dose activity, negative = less viability, hits mostly cytotoxic; HT-1080-NT fibrosarcoma viability, CellTiter-Glo ATP luminescence, 48 h; 360,000 tested, 1.6% active;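 also: NT is the 2HG producing partner of a matched IDH1 knockdown line; potency is read from the fitted curve at half-maximal effect; 0% = DMSO-treated cells and -100% = media-only wells without cells; nearly all actives have a fitted effect of over 55% in size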
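Viability by CellTiter-Glo luminescence after 48 h compound exposure at 37C of HT-1080-NT cells (750/well, RPMI, 5% FBS). % activity scaled between DMSO wells and medium-only wells, then curve-fitted and categorized by curve class.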
DT40 TDP1 CPT: growth inhibition of DT40 Tdp1-/-;hTDP1 cells with camptothecin (screen for TDP1 inhibitors); chicken DT40 Tdp1-/-;hTDP1 cells + 20 nM CPT, ATP luminescence, 48 h; Potency, µM (titrated, usually from 46.2 µM), for inactives: at the highest dose activity change, negative = growth inhibition, actives largely listed as inhibitors; 420,000 tested, 12% active; AID 686979; also: potency is read from the fitted curve at half-maximal effect; nearly all actives have a fitted effect of over 55% in size
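Chicken DT40 Tdp1-/- cells stably complemented with human TDP1 were seeded at 400 cells/well in medium containing 20 nM camptothecin, exposed to pin-transferred compounds, and grown at 37 °C for at least 48 hr. Viability was read as ATP luminescence.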
ALOX12 inh: inhibitors of human 12S-lipoxygenase ALOX12. purified 12hLO, xylenol orange hydroperoxide absorbance. 580,000 tested, 1.1% active. Potency, µM (doses to about 108 µM), for the others: top-dose activity change, negative = inhibition, usual class: inhibitors. P18054; also: potency is read from the fitted curve at half-maximal effect
Target sequence (P18054 whole entry, looked up): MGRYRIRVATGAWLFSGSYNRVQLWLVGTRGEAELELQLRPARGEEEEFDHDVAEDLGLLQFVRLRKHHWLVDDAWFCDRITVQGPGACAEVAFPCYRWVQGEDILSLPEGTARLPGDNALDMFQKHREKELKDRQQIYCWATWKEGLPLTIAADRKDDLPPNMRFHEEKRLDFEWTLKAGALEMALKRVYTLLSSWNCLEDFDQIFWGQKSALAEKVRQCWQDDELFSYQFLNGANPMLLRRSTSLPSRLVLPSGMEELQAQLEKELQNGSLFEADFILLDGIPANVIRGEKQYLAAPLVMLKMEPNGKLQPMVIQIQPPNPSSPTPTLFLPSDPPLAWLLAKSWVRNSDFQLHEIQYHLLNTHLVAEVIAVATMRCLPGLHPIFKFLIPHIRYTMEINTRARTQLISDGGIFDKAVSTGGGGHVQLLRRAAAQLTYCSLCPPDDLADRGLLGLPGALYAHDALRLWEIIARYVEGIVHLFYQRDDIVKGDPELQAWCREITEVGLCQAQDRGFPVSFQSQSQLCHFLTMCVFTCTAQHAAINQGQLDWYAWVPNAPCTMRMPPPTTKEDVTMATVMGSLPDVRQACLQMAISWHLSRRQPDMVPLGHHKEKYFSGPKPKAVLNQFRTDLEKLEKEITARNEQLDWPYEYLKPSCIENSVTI
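Purified human 12hLO (150 nM final) in 25 mM Hepes, 0.01% Triton X-100, pH 7.0 was preincubated 15 min at room temperature with compound. Then 40 uM arachidonic acid was added, 30 min. Hydroperoxide was read by Fe-XO absorbance ratio 573/405 nm.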
An asterisk follows results filed as active; ? = inconclusive; / = no result given; [ ] = remark or other dose. Unless noted, calls follow the shape of the dose curve; as a rule, active = well fitted curve in the direction sought with a large enough effect; inconclusive = small, poorly fitted or top-dose-only effect, or another doubt; inactive = no such curve, though single readings can be large; an effect the other way counts as inactive or inconclusive. Unless noted, % is scaled to controls: 0 for no effect and ±100 for the full control effect.

SMILES	TDP1 cell noCPT	IL-1B inflam inh	HT1080 IDH1KD tx	HT1080NT lethal	DT40 TDP1 CPT	ALOX12 inh
C[C@@H]1CN([C@H](C)CO)S(=O)(=O)c2ccc(Br)cc2O[C@@H]1CN(C)Cc1ccc(-c2ccccc2)cc1	16µM*	-1	16µM*	18µM*	?	-9%
CN(C)CCN(C(=O)c1ccc2c(c1)OCCO2)c1nc2c(Cl)cccc2s1	-23%	1	-6%	3%	-19%	?
CCOC(=O)CNC(=O)N1CCCN(S(=O)(=O)c2ccc3c(ccn3CC)c2)CC1	/	/	/	/	/	-11%
FC(F)(F)c1cc(CCN2C(=S)NC[C@@H]2c2ccccc2)cc(C(F)(F)F)c1	?	?	2%	7%	?	?
Oc1ccccc1-n1c(-c2ccccc2)ccc1-c1ccccc1	-25%	-80*	?	?	?	?
CC(C)(C)[C@H]1COC(=O)CC/C=C\C[C@@H](CC(=O)N(CCO)Cc2ccccc2)C(=O)N1	5%	-9	6%	25%	-11%	-29%
CCOC(=O)CSc1nc2c([nH]c3ccccc32)c(=O)n1-c1ccc(OC)cc1	?	/	/	/	-20%	-15%
CC[C@@]12C(=O)N(c3ccc(OC)cc3)C(=O)N1[C@H](c1ccc(Cl)cc1)[C@@H]1C(=O)N(C3CCCCC3)C(=O)[C@@H]12	?	?	5%	5%	21µM*	-23%
CCOCCc1nn2c(=O)cc(COC(=O)c3ccc(NC(=O)C4CCCCC4)cc3)nc2s1	?	/	/	/	?	-22%
O=c1[nH]c(/C=C\c2cccs2)nc(O)c1[N+](=O)[O-]	-17%	0	0%	-2%	0%	22µM*
O=c1[nH]c2ccc(Br)cc2c(-c2ccccc2)c1CN1CCOCC1	?	-7	-8%	-5%	?	-5%[57.4 µM]
CCCC(=O)NC(=S)Nc1ccc(S(=O)(=O)Nc2ccc(OCC)cc2)cc1	?	8	23µM*	4.6µM*	12µM*	?
COc1cc(=O)n2c(c1C(=O)NCc1ccco1)CCN(Cc1ccc(F)cc1Cl)CC2	2.9µM*	/	/	/	0.21µM*	0%
O=C(N/N=C\c1ccc(CN(Cc2ccc(Cl)cc2)S(=O)(=O)c2ccccc2)o1)C(=O)Nc1ccc(F)cc1	15µM*	?	3%	0%	?	1%
CCOc1ncccc1C(=O)NNC(=O)c1csc(N2CCOCC2)n1	?	-30	-22%	-13%	26µM*	15%
COC(=O)c1cc(NC(=O)CN(c2ccccc2)S(=O)(=O)N(C)C)ccc1Cl	23µM*	/	/	/	?	-7%
CN(Cc1ccccc1)C(=O)CSc1nc2ccccc2n1Cc1ccccc1F	6.5µM*	/	/	/	?	?
CC(NC(=O)c1cc(F)ccc1F)c1nnc2n1CCN(Cc1ccco1)CC2 (stereo not given)	17%	/	/	/	20%	18%
CCc1nnc2sc(-c3cc(-c4ccccc4)nc4ccccc34)nn12	?	14	23%	-2%	35µM*	15%
CC1=C[C@@H](CN)[C@H](C(C)C)C[C@H]1Cc1nc2ccc(F)cc2[nH]1	/	/	/	/	/	45%[176 µM]
COc1ccc(F)cc1C(=O)C1CCCN(Cc2cccn2-c2ccccn2)C1 (stereo not given)	16µM*	-17	?	?	?	-11%
COc1ccc(-c2ccc(C(=O)NCc3ccccc3)c3occc23)c(C)c1	?	?	?	?	23µM*	?
Cc1noc(-c2cn(C3CCCN(C(=O)c4ccc(C(C)(C)C)cc4)C3)nn2)n1 (stereo not given)	/	/	/	/	/	22%
CO[C@H]1CN(C)C(=O)c2cc(NC(=O)C3CCOCC3)ccc2OC[C@H](C)N(Cc2nccs2)C[C@H]1C	-6%	-62*	12%	14%	1%	-13%
CCOC(=O)c1ccc(N2CCCCC2)c(NS(=O)(=O)c2ccc(C)cc2)c1	21µM*	60	?	?	?	103%
SMILES	TDP1 cell noCPT	IL-1B inflam inh	HT1080 IDH1KD tx	HT1080NT lethal	DT40 TDP1 CPT	ALOX12 inh
CC(C)OC(=O)C(C(=O)C(F)(F)F)c1cc(NS(=O)(=O)c2ccc3ccccc3c2)c2ccccc2c1O (stereo not given)	21µM*	-61*	12µM*	8.2µM*	23µM*	/
COc1cccc(C(=O)COc2ccc(NC(=O)c3ccccc3)cc2)c1	?	-10	-6%	-6%	?	-1%
Cc1cc(C(=O)NC2CCCc3c2cnn3-c2cccc(C)c2C)no1 (stereo not given)	16µM*	-3	?	-25%	21µM*	0%
COCCOCC(=O)N1CC(c2nnc(-c3ccncc3)o2)C2(CCOCC2)C1 (stereo not given)	/	/	/	/	/	38%
CN1CCN(C(CNC(=O)C(=O)Nc2ccccc2C#N)c2ccc3c(c2)OCO3)CC1 (stereo not given)	1%	/	/	/	5%	1%
Nc1c(N(CCC2=CCCCC2)C(=O)COc2ccc(F)cc2Cl)c(=O)[nH]c(=O)n1Cc1ccccc1	6.5µM*	-55*	10µM*	18µM*	5.8µM*	0%
CCc1ccc2occ(CC(=O)Nc3nnc(SC)s3)c2c1	2%	/	/	/	-18%	-4%
CCc1ccc(C2c3[nH]c4ccccc4c3CCN2C(=O)CN2CCN(CC)CC2)cc1 (stereo not given)	26µM*	-72*	?	23µM*	?	?
Oc1c(C(c2ccccc2)N2CCc3ccccc3C2)sc2ncnn12 (stereo not given)	?	10	-1%	8%	?	-12%
CCCCOc1ccc(N2C(N)=NC(N)=NC23CCCCC3)cc1	6.5µM*	-15	-24%	-3%	9.2µM*	2%
COc1ccc(CNc2nc(-c3ccccc3CN(C)C)nc3ccccc23)c(OC)c1	7.3µM*	/	/	/	10µM*	-12%
COc1ccc(C(=O)OCC(=O)NC2CC2)cc1[N+](=O)[O-]	23%	-12	3%	5%	-8%	-1%
COc1ccc(-c2cc(N3CCCC(NC(=O)c4ccccc4Cl)C3)n[nH]2)cc1 (stereo not given)	/	/	/	/	/	67%
Clc1ccc(-c2c[n+]3c(n2-c2ccccc2)SCC3)cc1	?	?	-2%	-13%	?	-10%
CC1CCN(c2nc(SCC(=O)N3CCOCC3)c(C#N)c3c2CCCC3)CC1	/	/	/	/	/	-20%
CCOc1ccc(-c2cc(-c3nc(-c4cc(OC)c(OC)c(OC)c4)no3)[nH]n2)cc1	9.2µM*	/	/	/	9.2µM*	-17%
N#Cc1ccccc1/C=N/Nc1nc(-c2ccccc2)c2cc(Cl)ccc2n1	?	-15	13%	12%	?	?
COc1ccc(CNC(=S)N/N=C(/C)c2ccccc2)cc1	?	-11	-13%	-8%	-1%	?
CC(C)c1cc(C(=O)O)c2c(C3CC3)nn(-c3ccccc3)c2n1	/	/	/	/	/	-22%
CCCCCC(=O)N1CCC(O)(c2csc(CN3CCOCC3)n2)CC1	/	/	/	/	/	15%[176 µM]
CCC(C(=O)Nc1cc(C)nn1-c1nc(C)cc(C)n1)c1ccccc1 (stereo not given)	18µM*	-11	-28%	0%	26µM*	0%[57.4 µM]
O=C(Cc1ccccc1)N(Cc1ccc2cc[nH]c2c1)C1CC1	/	/	/	/	/	-10%
COc1cccc(CN2CCC2(C)C(=O)Nc2cccc3cccnc23)c1F (stereo not given)	18µM*	21	13µM*	23µM*	?	20%

Source: PubChem
